# Measured values published in PubChem BioAssay AID1159580 (chemical genetic matrix, 2015).
# Screen size: about 5,500 compounds; about 2,000 (36%) were called active. Inconclusive results (about 18%) are left out. The list shows a part of the results. A number with no mark means an inactive call. Rule as the data show it: active = normalized growth mostly below about 0.91 (no sharp cut-off); inconclusive = no clear call, values can overlap the other calls; inactive = mostly above about 0.92.
# Assay: chemical genetic growth profiling, strain panel (AID 1159580);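 also: tested at 20 µM; growth read once vehicle control cultures reached saturation at 30 °C; 1 = growth at the plate median or of vehicle wells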
# Details: growth OD
compound,measurement,setting,value
O=c1c(-c2ccccc2)coc2cc(O)cc(O)c12,normalized growth,"S. cerevisiae deletion strains, locus YJL187C, strain SWE1, stronger effect = lower value",0.992
same,normalized growth,"S. cerevisiae deletion strains, locus YJR043C, strain POL32, stronger effect = lower value",0.709 (active)
same,normalized growth,"S. cerevisiae deletion strains, locus YJR075W, strain HOC1, stronger effect = lower value",0.884
same,normalized growth,"S. cerevisiae deletion strains, locus YKL009W, strain mrt4, stronger effect = lower value",0.859 (active)
same,normalized growth,"S. cerevisiae deletion strains, locus YKL068W, stronger effect = lower value",0.951
same,normalized growth,"S. cerevisiae deletion strains, locus YKL085W, strain MDH1 (second series), stronger effect = lower value",0.799 (active)
same,normalized growth,"S. cerevisiae deletion strains, locus YKL085W, strain MDH1, stronger effect = lower value",0.799 (active)
same,normalized growth,"S. cerevisiae deletion strains, locus YKL160W, strain elf1, stronger effect = lower value",0.974
same,normalized growth,"S. cerevisiae deletion strains, locus YKL190W, strain CNB1, stronger effect = lower value",0.929
same,normalized growth,"S. cerevisiae deletion strains, locus YKR001C, strain vps1, stronger effect = lower value",0.567 (active)
same,normalized growth,"S. cerevisiae deletion strains, locus YKR026C, strain gcn3, stronger effect = lower value",1
same,normalized growth,"S. cerevisiae deletion strains, locus YKR091W, strain srl3, stronger effect = lower value",1.01
same,normalized growth,"S. cerevisiae deletion strains, locus YLL001W, strain dnm1, stronger effect = lower value",0.965
same,normalized growth,"S. cerevisiae deletion strains, locus YLL026W, stronger effect = lower value",1
same,normalized growth,"S. cerevisiae deletion strains, locus YLL041C, strain sdh2, stronger effect = lower value",1.01
same,normalized growth,"S. cerevisiae deletion strains, locus YLR027C, strain aat2, stronger effect = lower value",1
same,normalized growth,"S. cerevisiae deletion strains, locus YLR039C, strain RIC1, stronger effect = lower value",0.506 (active)
same,normalized growth,"S. cerevisiae deletion strains, locus YLR058C, strain SHM2, stronger effect = lower value",0.311 (active)
same,normalized growth,"S. cerevisiae deletion strains, locus YLR102C, strain apc9, stronger effect = lower value",0.953
same,normalized growth,"S. cerevisiae deletion strains, locus YLR221C, strain rsa3, stronger effect = lower value",0.923
same,normalized growth,"S. cerevisiae deletion strains, locus YLR258W, strain gsy2, stronger effect = lower value",0.982
same,normalized growth,"S. cerevisiae deletion strains, locus YLR262C, strain YPT6 (second series), stronger effect = lower value",0.915
same,normalized growth,"S. cerevisiae deletion strains, locus YLR262C, strain YPT6, stronger effect = lower value",0.606
same,normalized growth,"S. cerevisiae deletion strains, locus YLR268W, strain sec22, stronger effect = lower value",0.789 (active)
same,normalized growth,"S. cerevisiae deletion strains, locus YLR320W, strain mms22, stronger effect = lower value",0.98
same,normalized growth,"S. cerevisiae deletion strains, locus YLR342W, strain FKS1, stronger effect = lower value",0.976
same,normalized growth,"S. cerevisiae deletion strains, locus YLR357W, strain rsc2, stronger effect = lower value",0.881
same,normalized growth,"S. cerevisiae deletion strains, locus YLR370C, strain arc18, stronger effect = lower value",1.01
same,normalized growth,"S. cerevisiae deletion strains, locus YLR371W, strain rom2, stronger effect = lower value",0.715 (active)
same,normalized growth,"S. cerevisiae deletion strains, locus YLR384C, strain iki3, stronger effect = lower value",1.02
same,normalized growth,"S. cerevisiae deletion strains, locus YLR418C, strain cdc73, stronger effect = lower value",0.534 (active)
same,normalized growth,"S. cerevisiae deletion strains, locus YML016C, strain PPZ1, stronger effect = lower value",0.829 (active)
same,normalized growth,"S. cerevisiae deletion strains, locus YML032C, strain rad52, stronger effect = lower value",0.746 (active)
same,normalized growth,"S. cerevisiae deletion strains, locus YML120C, strain ndi1, stronger effect = lower value",0.963
same,normalized growth,"S. cerevisiae deletion strains, locus YML124C, strain tub3, stronger effect = lower value",0.885 (active)
same,normalized growth,"S. cerevisiae deletion strains, locus YMR058W, strain fet3, stronger effect = lower value",0.682 (active)
same,normalized growth,"S. cerevisiae deletion strains, locus YMR078C, strain ctf18, stronger effect = lower value",0.964
same,normalized growth,"S. cerevisiae deletion strains, locus YMR125W, strain sto1, stronger effect = lower value",0.997
same,normalized growth,"S. cerevisiae deletion strains, locus YMR129W, stronger effect = lower value",1.02
same,normalized growth,"S. cerevisiae deletion strains, locus YMR205C, strain PFK2, stronger effect = lower value",1.02
same,normalized growth,"S. cerevisiae deletion strains, locus YMR223W, strain ubp8, stronger effect = lower value",0.783 (active)
same,normalized growth,"S. cerevisiae deletion strains, locus YMR231W, strain pep5, stronger effect = lower value",1
same,normalized growth,"S. cerevisiae deletion strains, locus YMR263W, strain SAP30, stronger effect = lower value",0.774 (active)
same,normalized growth,"S. cerevisiae deletion strains, locus YMR307W, strain GAS1, stronger effect = lower value",0.57 (active)
same,normalized growth,"S. cerevisiae deletion strains, locus YNL067W, strain RPL9B, stronger effect = lower value",0.842 (active)
same,normalized growth,"S. cerevisiae deletion strains, locus YNL071W, strain lat1, stronger effect = lower value",1.01
same,normalized growth,"S. cerevisiae deletion strains, locus YNL209W, strain ssb2, stronger effect = lower value",0.936
same,normalized growth,"S. cerevisiae deletion strains, locus YNL233W, strain BNI4, stronger effect = lower value",0.792 (active)
same,normalized growth,"S. cerevisiae deletion strains, locus YNL248C, strain rpa49, stronger effect = lower value",0.989
same,normalized growth,"S. cerevisiae deletion strains, locus YNL250W, strain rad50, stronger effect = lower value",0.824 (active)
same,normalized growth,"S. cerevisiae deletion strains, locus YNL271C, strain bni1, stronger effect = lower value",0.646 (active)
same,normalized growth,"S. cerevisiae deletion strains, locus YNL298W, strain CLA4, stronger effect = lower value",0.766 (active)
same,normalized growth,"S. cerevisiae deletion strains, locus YNL307C, strain MCK1, stronger effect = lower value",0.714 (active)
same,normalized growth,"S. cerevisiae deletion strains, locus YNL322C, strain KRE1 (second series), stronger effect = lower value",1.01
same,normalized growth,"S. cerevisiae deletion strains, locus YNR049C, strain mso1, stronger effect = lower value",1.01
same,normalized growth,"S. cerevisiae deletion strains, locus YNR052C, strain pop2, stronger effect = lower value",0.65 (active)
same,normalized growth,"S. cerevisiae deletion strains, locus YOL012C, strain htz1",0.305
same,normalized growth,"S. cerevisiae deletion strains, locus YOL147C, strain pex11, stronger effect = lower value",0.588 (active)
same,normalized growth,"S. cerevisiae deletion strains, locus YOR001W, strain rrp6, stronger effect = lower value",0.964
same,normalized growth,"S. cerevisiae deletion strains, locus YOR061W, strain CKA2, stronger effect = lower value",0.869 (active)
same,normalized growth,"S. cerevisiae deletion strains, locus YOR069W, strain VPS5, stronger effect = lower value",0.848 (active)
same,normalized growth,"S. cerevisiae deletion strains, locus YOR070C, strain gyp1, stronger effect = lower value",1.01
same,normalized growth,"S. cerevisiae deletion strains, locus YOR080W, strain dia2, stronger effect = lower value",1
same,normalized growth,"S. cerevisiae deletion strains, locus YOR083W, strain WHI5, stronger effect = lower value",0.938
same,normalized growth,"S. cerevisiae deletion strains, locus YOR106W, strain vam3, stronger effect = lower value",0.924
same,normalized growth,"S. cerevisiae deletion strains, locus YOR136W, strain idh2, stronger effect = lower value",0.905 (active)
same,normalized growth,"S. cerevisiae deletion strains, locus YOR144C, strain elg1, stronger effect = lower value",0.686 (active)
same,normalized growth,"S. cerevisiae deletion strains, locus YOR184W, strain ser1, stronger effect = lower value",0.669 (active)
same,normalized growth,"S. cerevisiae deletion strains, locus YOR265W, strain rbl2, stronger effect = lower value",1.01
same,normalized growth,"S. cerevisiae deletion strains, locus YOR270C, strain vph1, stronger effect = lower value",0.912
same,normalized growth,"S. cerevisiae deletion strains, locus YOR290C, strain snf2, stronger effect = lower value",0.886
same,normalized growth,"S. cerevisiae deletion strains, locus YOR316C, strain cot1, stronger effect = lower value",0.979
same,normalized growth,"S. cerevisiae deletion strains, locus YPL051W, strain arl3, stronger effect = lower value",0.947
same,normalized growth,"S. cerevisiae deletion strains, locus YPL055C, strain LGE1, stronger effect = lower value",0.744 (active)
same,normalized growth,"S. cerevisiae deletion strains, locus YPL078C, strain atp4, stronger effect = lower value",0.967
same,normalized growth,"S. cerevisiae deletion strains, locus YPL106C, strain sse1, stronger effect = lower value",1.03
same,normalized growth,"S. cerevisiae deletion strains, locus YPL240C, strain hsp82, stronger effect = lower value",0.996
same,normalized growth,"S. cerevisiae deletion strains, locus YPL241C, strain CIN2, stronger effect = lower value",0.911 (active)
same,normalized growth,"S. cerevisiae deletion strains, locus YPR119W, strain clb2, stronger effect = lower value",0.992
same,normalized growth,"S. cerevisiae deletion strains, locus YPR141C, strain kar3, stronger effect = lower value",0.99
same,normalized growth,"S. cerevisiae deletion strains, locus YPR163C, strain tif3, stronger effect = lower value",0.643 (active)
same,normalized growth,"S. cerevisiae deletion strains, locus YPR167C, strain met16, stronger effect = lower value",0.815 (active)
same,normalized growth,"S. cerevisiae deletion strains, strain wtn01, stronger effect = lower value",0.767 (active)
same,normalized growth,"S. cerevisiae strains, strain wild type, stronger effect = lower value",0.772 (active)
